# Assay outcomes (PubChem)
# TDP1 block: inhibitors of human tyrosyl-DNA phosphodiesterase TDP1. Q9NUW8. recombinant TDP1, AlphaScreen DNA substrate cleavage. Potency, µM (highest dose often 130 µM), for inactives: at the top dose activity change, negative = inhibition, most hits filed as inhibitors. 350,000 tested, 0.28% active. AID 485290; further: potency means the concentration at half of the fitted maximal effect; on the % scale 0 is the no-effect control and ±100 the full control effect; nearly all actives have a fitted effect of over 40% in size
#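 Signal: AlphaScreen proximity between streptavidin donor and anti-FITC acceptor beads on intact substrate. Reaction: Tdp1 1 nM, substrate 15 nM final, 5 min RT after 15 min compound preincubation.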
# APEX1 inh: APE1 (human) endonuclease inhibition; P27695; recombinant APE1, TAMRA/BHQ-2 abasic DNA cleavage fluorescence; Potency, µM (series often up to 65.8 µM), without a hit: at the top dose activity change, negative = inhibition, usual class: inhibitors; 350,000 tested, 0.35% active; AID 2517;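 further: potency means the concentration at half of the fitted maximal effect; plate controls were vehicle for no effect and reference inhibitor for full effect; nearly all actives have a fitted effect of over 55% in size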
#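 Step 1: APE1 (0.75 nM) with compound, 15 min RT. Step 2: add 50 nM fluorophore/quencher THF duplex. Step 3: three fluorescence reads 60 s apart (525/598 nm); read 3 minus read 1 = reaction progress.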
# PI4K2A inh: blocks human PI4K2A kinase activity | Q9BTU6 | purified PI4K2A, ADP-Glo luminescence, 1 h; hits give low values | activity change, negative = inhibition, % at 76.9 µM | 420,000 tested, 0.13% active | AID 1346378; in the data active means activity change below about -50%; inconclusive means mostly about -30% to -49%;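 further: -100% = wells without enzyme as full effect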
# Target sequence (Q9BTU6 whole entry, looked up): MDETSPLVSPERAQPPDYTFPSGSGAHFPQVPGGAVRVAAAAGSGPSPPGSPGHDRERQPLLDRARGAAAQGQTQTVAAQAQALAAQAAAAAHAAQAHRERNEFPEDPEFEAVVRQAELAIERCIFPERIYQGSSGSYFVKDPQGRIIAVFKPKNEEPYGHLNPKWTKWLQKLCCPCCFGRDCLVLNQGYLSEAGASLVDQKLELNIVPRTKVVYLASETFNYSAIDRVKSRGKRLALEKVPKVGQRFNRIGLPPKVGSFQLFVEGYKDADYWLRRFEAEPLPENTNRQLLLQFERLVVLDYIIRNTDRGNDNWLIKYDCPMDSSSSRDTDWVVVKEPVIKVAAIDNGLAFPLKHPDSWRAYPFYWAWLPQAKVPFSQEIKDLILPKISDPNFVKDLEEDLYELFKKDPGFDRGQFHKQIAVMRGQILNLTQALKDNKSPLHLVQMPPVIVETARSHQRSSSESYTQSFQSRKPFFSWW
#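 Compounds are screened against recombinant PI4K2A using PI as substrate and ATP, the latter dispensed at 300 microM. Reactions run one hour at ambient temperature before ADP-Glo detection; full inhibition defined by wells lacking enzyme.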
# Tb PFK block: blocks T. brucei phosphofructokinase; O15648; T. brucei PFK, ADP-Glo luminescence; Potency, µM (highest dose often 57.5 µM), for the others: top-dose activity, negative = inhibition, most hits filed as inhibitors; 330,000 tested, 0.17% active;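 further: potency means the concentration at half of the fitted maximal effect; 0% = uninhibited 1x PFK enzyme wells and -100% = no-enzyme wells; nearly all actives have a fitted effect of over 60% in size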
#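 ADP-Glo luminescence quantified ADP after 45 min at room temperature, with 1.25 nM T. brucei PFK, 0.1 mM ATP and 0.5 mM fructose-6-phosphate in pH 8.0 TEA buffer. qHTS titrations up to 57 µM; curves classified by quality.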
# Tb PGK inh: T. brucei PGK inhibition; Potency, µM (series often up to 57.5 µM), for inactives: at the highest dose activity change, negative = inhibition, most hits filed as inhibitors; AID 602233; P07378; 380,000 tested, 0.043% active; PGK/GAPDH coupled, Kinase-Glo luminescence, 60 min; further: potency means the concentration at half of the fitted maximal effect; on the % scale 0 is the no-effect control and ±100 the full control effect; nearly all actives have a fitted effect of over 60% in size
#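 Luminescent ATP detection (Kinase-Glo Plus) follows a 60-minute room-temperature incubation, with wells lacking PGK as controls. Buffer: 100 mM TEA (pH 7.6), 5 mM MgCl2, 0.01% Tween-20. Coupling enzyme GAPDH (100 nM final) supplies unstable 1,3-BPG in-well.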
# FEN1 inh-1: human FEN1 inhibition. P39748. Recombinant FEN1 flap cleavage, fluorescence, 15 min. Potency, µM (series often up to 114 µM), without a hit: at the highest dose activity change, negative = inhibition, hits mostly inhibitors. 390,000 tested, 0.35% active. AID 588795; further: potency means the concentration at half of the fitted maximal effect; on the % scale 0 is the no-effect control and ±100 the full control effect; nearly all actives have a fitted effect of over 65% in size
#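 Quantitative HTS format: each compound was titrated, incubated with 10 nM nuclease for 15 min at room temperature, then challenged with flap substrate at 50 nM final. Signal change over 15 min gave concentration–effect curves.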
# FEN1 inh-2: confirmation of human FEN1 inhibitors; FEN1 flap cleavage, TAMRA/BHQ2 fluorogenic DNA substrate; 880 tested, 79% active; Potency, µM, actives largely listed as inhibitors; shares compounds with FEN1 inh-1; further: potency means the concentration at half of the fitted maximal effect; nearly all actives have a fitted effect of over 60% in size
# Starred values were filed as active, the others as inactive; i = inactive; u = inconclusive; x = no result given; [ ] = remark or other dose. A selection: hits, their analogues and other compounds. The true share with any hit is near 0.8%. Unless noted, the call rests on the fitted dose curve; in most records, active means well fitted curve in the direction sought with a large enough effect; inconclusive means small, poorly fitted or top-dose-only effect, or another doubt; inactive means no such curve, though single readings can be large; an effect the other way counts as inactive or inconclusive.
SMILES,TDP1 block,APEX1 inh,PI4K2A inh,Tb PFK block,Tb PGK inh,FEN1 inh-1,FEN1 inh-2
CCn1cc(C(=O)O)c(=O)c2cc(F)c(N/N=C/c3ccccc3[N+](=O)[O-])cc21,-10.8%,0.8%,3.3,0.4%,0.7%,-20.0%,7.57*
CCOc1ccc(CCNC(=O)c2cc3sccc3n2Cc2cccc(C)c2)cc1OCC,x,x,-4.9,x,x,x,x
CC1=Nc2ccccc2/C1=C/c1ccc(N(C)C)cc1,x,x,x,x,x,-23.7%,x
C#CCOCCOCCOCCNc1nc(N2CCN(C(=O)CCCCCCCCCCNC(=O)[C@H](CCCCN)n3cc(C)nn3)CC2)nc(N2CCN(C(=O)CCCCCCCCCCNC(=O)[C@@H]([C@H](C)CC)n3cc(CCCCCN)nn3)CC2)n1,15.6%,u,x,u,x,x,x
Cc1cccc2nc(-c3cccc(NC(=O)Cc4ccccc4)c3)cn12,2.6%,-3.7%,-2.6,1.7%,i,-16.4%,x
O=C(O)c1cccc(N2CCCC2)c1,-1.0%,-2.0%,0.9,-1.4%,6.2%,6.2%,x
O=c1c2c(-c3ccccc3)csc2nc2c3ccccc3c(NCCN3CCOCC3)nn12,7.1%,u,-0.2,12.8%,-1.1%,39.8µM*,21.3*
CCOc1ccccc1NC(=O)CSc1nc2ccccc2c2nc(CCn3cncc3C)nn12,-1.5%,x,3.4,x,13.2%,-25.1%,u
C=CCn1c(Cc2cccs2)nnc1SCC(=O)Nc1cccc2ccccc12,x,x,4.4,x,x,x,x
O=C1c2cccc3cccc(c23)C(=O)N1OS(=O)(=O)c1ccc(Br)cc1,2.3%,-6.0%,1.4,0.0%,i,u,10.7*
O=C1C(=Cc2ccco2)CCC1=Cc1ccco1,x,x,-59.1*,x,3.55µM*,8.91µM*,16.9*
CCN1/C(=C/c2ccc3cc(C)ccc3[n+]2CC)Sc2ccccc21,3.4%,-10.7%,-1.5,6.8%,-13.4%,u,19*
O=C1Nc2ccccc2C1Cc1ccccn1 (configuration not stated),2.5%,3.1%,1.4,0.4%,i,0.4%,x
CCCN1CCN(CCCNC(=O)c2cc3c(Cl)nc4ccccc4c3s2)CC1,5.8%,x,-5.2,x,-4.1%,44.7µM*,u
O=C(Nc1ccc2nc(-c3ccccc3)[nH]c2c1)c1cccs1,3.4%,-2.4%,-1.2,3.9%,-6.5%,-17.4%,x
c1ccc(-c2csc3ncnc(NCCCN4CCOCC4)c23)cc1,-2.2%,1.7%,-6.0,-0.2%,4.8%,8.6%,x
Cc1ccc(-n2cccc2/C=C2/C(=N)N3C(=NC2=O)SN=C3S(C)(=O)=O)cc1Cl,2.3%,17.4%,-4.1,-8.8%,-8.6%,u,84.9*
c1ccc2c(NCCc3c[nH]c4ccccc34)c3ccccc3nc2c1,x,u,-4.2,-1.7%,i,u,21.3*
Cc1ccc(-n2c(O)c(C=Nc3ccccc3-c3n[nH]c(=S)[nH]c3=O)c3ccccc3c2=O)cc1C,2.3%,-4.2%,4.6,0.0%,-8.3%,50.1µM*,67.5*
O=S1(=O)N=C(Oc2ccccc2Cl)c2ccccc21,-0.1%,x,x,x,x,x,x
Cc1cc2nc(N=C(N)N)nc(C)c2cc1C,3.6%,-2.5%,-0.6,7.6%,x,17.8µM*,67.5*
Cc1ccccc1NC(=O)CN1C(=O)N/C(=C\c2ccccc2OCc2ccc(C(=O)O)cc2)C1=O,3.4%[0.0935 µM],u,-50.8*,-0.9%,u,u,84.9*
O=C1NC2c3c(Cl)sc(Cl)c3C(=O)C2O1 (configuration not stated),x,x,15.1,x,u,u,u
COc1ccc(-c2cc(=O)c3c(O)cc(OC4OC(COC5OC(C)C(O)C(O)C5O)C(O)C(O)C4O)cc3o2)cc1O (configuration not stated),x,28.2%,-4.6,-18.5%,3.7%,50.1µM*,u
CC1=[N+](C)c2c(ccc3cccnc23)C1(C)C,12.0%,u,-21.4,-7.1%,-6.9%,44.7µM*,42.6*
